In PubChem BioAssay (NCATS):
Results filed as inconclusive are left out. The source made the active and inactive calls. Calls follow the shape of the dose curve; as a rule, active = well fitted inhibition curve with a large enough effect; inconclusive = small, poorly fitted or top-dose-only effect; inactive = flat fitted curve, though single readings scatter.

The molecules below were run on Zika virus NS2B-NS3 protease (linked construct) (assay: Confirmatory screen NINDS AMC qHTS for Zika virus inhibitors (AID 1347152; also: nearly all actives have a fitted effect of over 70% in size;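 as to activity change, negative = inhibition: AMC fluorescence gain from cleaved Bz-Nle-KRR-AMC substrate over 15 min; top concentration of the series differs between compounds; 0% = no-inhibitor control and -100% = no-enzyme control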)). Conditions: Purified linked NS2B-NS3, AMC substrate fluorescence; series mostly up to 56.6 µM; activity change, negative = inhibition: at the top concentration.
Excerpt: Assay Submitters (PI): Avindra Nath, Ph.D., National Institute of Neurological Disorders and Stroke (NINDS), Bethesda, MD Radhakrishnan Padmanabhan, Ph.D., Georgetown University (GU), Washington D.C. Zika Virus causes congenital defects, including microcephaly and is associated with Guillain-Barre syndrome, eningoencephalitis and myelitis in infected adult. […] Using a target-based approach, we hope to establish a screening paradigm to uncover novel, cell-active NS2B-NS3 protease (Zika Virus) specific inhibitors from NCATS' collection of small molecules using qHTS. […] Four assay panel was created to identify potential Zika Virus inhibitors. Namely, (1) GU unlinked NS2B-NS3 AMC tagged protease qHTS, (2) GU unlinked NS2B-NS3 Rhodamine tagged protease qHTS, (3) NINDS linked NS2B-NS3 AMC tagged protease qHTS, (4) NINDS linked NS2B-NS3 Rhodamine tagged protease qHTS. Active compounds were re-acquired and re-screened to confirm inhibition. Inhibitors were further screened against various confirmatory and counterscreens in dose response format. Early Translation Branch (ETB) National Center for Advancing Translational Sciences (NCATS), Rockville, MD National Institute of Health (NIH), Bethesda, Maryland
Materials: For the linked assay, Nath lab (NINDS) provided the purified linked NS2B-NS3 protease which is consists of hydrophilic domain of NS2B linked to the NS3 protease domain by a flexible (-[…]-) linker. Control compound aprotinin is obtained from Thermo Scientific (#78432; Waltham, Massachusetts). NS2B-NS3 AMC substrate (Bz-Nle-Lys-Arg-Arg-AMC; Nle-KRR-AMC) purchased from Bachem (#I-1995; Torrance, CA). Ac-VKTGKR-AMC purchased from Genscript or Bachem, Ac-FAAGKR-AMC purchased from Genscript, Ac-GLVKRR-AMC purchased from Genscript, Ac-LKKR-AMC purchased from Genscript. NINDS AMC linked NS2B-NS3 protease qHTS protocol: Briefly, 3 microL of Zika virus linked NS2B-NS3 protease (1 nM for linked final concentration), in assay buffer (10 mM Tris-HCl pH 8.0 with 0.01% Tween 20) was dispensed into a 1,536-well solid-bottom black plate (Greiner Bio One, Monroe, NC). Twenty-three nL of compounds (final concentration range 7.28 nM to 114 microM) or control Aprotinin (final concentration range 3.47 nM to 114 microM) were transferred via Wako Pin-tool (Wako Automation, Richmond, VA). Samples were incubated (room temperature, protected from light) for 15 minutes followed by a 1 microL AMC substrate addition of (final concentration of 10 microM; Km = 18.3 µM). Plates were then read immediately on a ViewLux High-throughput CCD imager (PerkinElmer, Waltham, MA) equipped with standard UV fluorescence optics (340(30) nm excitation, 450(20) nm emission) then incubated (room temperature, protected from light) for 15 minutes (~20% conversion). The change in fluorescence intensity over the 15-minute reaction period was normalized against no-inhibitor and no-enzyme controls and the resulting percent inhibition data were fitted to a 4-parameter Hill equation. Aprotinin was used as the intraplate control.
Potency is read from the fitted curve at half-maximal effect.

SMILES | Potency | activity change, negative = inhibition
COc1ccc(Br)cc1S(=O)(=O)NC(=O)/C=C/c1ccccc1Cc1ccc2ccccc2c1 | 10.8 µM (active) | –
CCCCN(CC)c1nc(C)nc2c1c(C)cn2-c1c(C)cc(C)cc1C | – | -24% (inactive)
Oc1cc2c(cc1O)CN(C(=S)NCCc1ccc(Cl)cc1)CCC2 | – | 23.5% (inactive)
Cn1c(=O)c2[nH]c(-c3ccccc3)nc2n(C)c1=O | 21.5 µM (active) | –
CN1CCN(c2cc3c(nn2)Oc2ccccc2N3C)CC1 | 10.5 µM (active) | –
O=C(NOCC1CC1)c1cc(Br)c(F)c(F)c1Nc1ccc(I)cc1Cl | – | 11.8% (inactive)
COC(=O)C1=C(C)NC(C)=C(C(=O)OC)C1c1cccc(NC(=O)NCCCN2CCC(c3cccc(OC)c3)CC2)c1 | – | 15.1% (inactive)
S=c1[nH]c(-c2ccccc2)cn1-c1ccccc1 | – | -1.61% (inactive)
O=C1NC(=O)/C(=C/c2ccc(-c3ccc(F)cc3O)o2)S1 | – | -4.39% (inactive)
COc1ccc(/C=C/c2nc(NCCCN(C)C)c3ccccc3n2)cc1 | – | 1.77% (inactive)
